Screening results as filed in PubChem.
Ins promoter up – MIN6 insulin promoter up-regulation; z-score at 5 µM; actives 0.3% (n = 190,000); MIN6 insulin promoter-GFP reporter, high-content imaging; hits give high values; AID 1625;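 active means z-score above 3 at 5 µM with at least 500 cells counted in the well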
Autophagy mod – modulators of autophagy | actives 0.98% (n = 190,000) | MEF GFP-LC3 puncta imaging; test concentration mostly 10 µM | calls only at 10 µM (by protocol);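 active means percentage of spot-positive cells more than 3 SD above its plate mean, without a fluorescence outlier flag or 80% toxicity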;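 further: spot-positive cell cutoff set from DMSO-treated cells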
HMGR II inh – inhibitors of class II HMG-CoA reductase from Enterococcus faecalis | purified E. faecalis HMGR, NADPH absorbance 340 nm kinetic | inhibition, % at 10 µM | actives 0.41% (n = 190,000) | AID 1066;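 active means inhibition above a set limit, the median over all tested compounds plus 3 SD, cut at about 9.5% in these data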;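 further: enzyme runs in reverse so mevalonate oxidation gives rising NADPH absorbance; 0% = complete reaction with DMSO and 100% = background rate lacking mevalonate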
Insulin prom inh – TRM-6 insulin promoter activity inhibition. TRM-6 cells (human fetal islet line), insulin promoter-eGFP reporter, imaging; reporter expression induced with tamoxifen. inhibition, % at 2 µM. actives 0.9% (n = 130,000). AID 1273;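 active means inhibition above the mean plus 3 SD, with well images judged a real hit on visual review, cut at about 60% in these data, passing the limit was not always enough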
An asterisk follows results filed as active; i = inactive; nt = not tested or not shown; + = active, no number. Most compounds without a hit are left out; they make up all but 1.9% or so of the library.

SMILES	Ins promoter up	Autophagy mod	HMGR II inh	Insulin prom inh
CCOC(=O)CC1=C(C(=O)OCC)C2(C(=O)N1CC(=O)OC)C(C#N)=C(N)Oc1ccccc12 (stereo not drawn)	nt	i	0.4	-54.3
CN(C)c1ccc(N=Cc2c(O)n(CCC3=CCCCC3)c(=O)[nH]c2=O)cc1	-0.03	+	-3.1	21.4
CCCCNC(=S)N1CCn2cccc2C1c1cccnc1 (stereo not drawn)	0.54	i	11.2*	-40.7
CCCCC(CC)CNCC(O)c1ccccc1 (stereo not drawn)	-0.16	i	14.6*	nt
CCN(CC)c1ccc(N=Cc2c(O)n(-c3ccc(Cl)cc3)c(=O)[nH]c2=O)cc1	0.38	+	-4.4	nt
CCN1CCN(Cc2ccc(C)cc2)CC1	-0.98	i	-0.2	-39.3
Cn1c(O)c(C=NCCCNC2CCCCC2)c(=O)n(C)c1=O	nt	i	0.8	2.8
CNC(=S)N1CCn2cccc2C1c1cccnc1 (stereo not drawn)	-0.25	i	2.3	33.3
O=S(=O)(c1ccccc1)N1CN2CCN(C2)C1	0.94	i	-0.6	85.7*
CCCN1CCC2(CC1)NC(CO)(CO)CO2	nt	i	0.4	11.7
Cc1nonc1OCCNc1ccc([N+](=O)[O-])c2cccnc12	-0.62	i	-3.3	nt
O=C1NC(=O)N(c2ccc(Br)cc2)C(=O)/C1=C/c1ccsc1	0.61	+	0.1	0.0
CC(/C=N/NC(=O)c1n[nH]c2c1CCC2)=C\c1ccccc1	-0.97	+	-0.8	-58.3
CCN(CC)c1ccc(N=Cc2c(O)n(CCC3=CCCCC3)c(=O)[nH]c2=O)cc1	0.87	+	-4.1	64.3
CC(=O)NC1CC2CCC(C1)N2 (stereo not drawn)	0.06	i	1.1	78.6*
CC(=O)NC1CC2CCCC(C1)N2 (stereo not drawn)	0.74	i	-4.6	nt
Cc1ccc(NP(=O)(Nc2ccc(C)cc2)Oc2ccccc2)cc1	-0.84	i	-2.2	nt
CCCCn1c(O)c(C(CC)=NCc2ccc(F)cc2)c(=O)[nH]c1=O	-0.36	i	-0.5	83.3*
CC1NCCC2(O)CCCCC12 (stereo not drawn)	-0.86	i	-4.8	-186.7
CC(Cc1ccccc1)NC(=O)NC(C)Cc1ccccc1 (stereo not drawn)	nt	i	0.8	45.2
Cc1nn(-c2ccccc2)c2c1C(c1ccc3c(c1)OCO3)SCC(=O)N2 (stereo not drawn)	-0.41	i	-0.1	79.3*
CCC(=NCCc1ccccc1)c1c(O)n(C)c(=O)n(C)c1=O	-0.52	nt	nt	nt
CC(C)Oc1cccc(NC(=O)c2cccn(Cc3ccc4c(c3)OC(F)(F)O4)c2=O)c1	1.3	i	14.2*	nt
O=c1[nH]c2ccccc2c(=O)n1-c1cccc(Cl)c1	-0.35	i	-0.2	81.8*
CCCCn1c(O)c(C(C)=NCc2ccc(F)cc2)c(=O)[nH]c1=O	0.65	i	-0.3	14.3
SMILES	Ins promoter up	Autophagy mod	HMGR II inh	Insulin prom inh
C=CCn1c(O)c(C=Nc2ccc(N(CC)CC)cc2)c(=O)[nH]c1=O	-0.57	i	-3.6	35.7
COc1ccc(NC(=O)c2cc([N+](=O)[O-])ccc2N2CCNCC2)cc1	-0.74	+	-4.7	nt
O=[N+]([O-])c1ccc(NCc2ccccc2)c2nonc12	13.4*	i	2.8	nt
Cc1nnc2n1-c1ccc(Cl)cc1C(c1ccccc1)=NC2	1.01	nt	-0.8	nt
CCCCCCOc1ccc(CN2CCN(C)CC2)cc1	-2.8	+	2.2	6.5
O=C(O)[C@@H]1C[C@H]1[C@@H](NP(=O)(c1ccccc1)c1ccccc1)c1ccccc1	0.13	i	20.7*	23.8
COCCOC(=O)C1=C(C)OC(N)=C(C(=O)OC)C12C(=O)Nc1ccccc12 (stereo not drawn)	0.47	i	-3.6	nt
Oc1cccc2nc3ccccc3nc12	-0.72	nt	nt	nt
Cc1cc(C=C2C(=O)N(C)C(=S)N(C)C2=O)c(C)n1C1CCCC1	-0.38	i	-4.5	-42.9
Cc1cc(C=O)c(C)n1C1CCCCC1	0.94	i	-0.2	69.4*
CC(Cc1ccccc1)NC(=O)/C=C/C(=O)O (stereo not drawn)	-0.49	i	5.0	77.8*
CC(=O)CC(=O)C1C(=O)N(C)C(=O)N(C)C1=O	-0.69	i	10.7*	5.6
CCOC(=O)C1=C(C)N(C)C2(C)CC1c1ccccc1O2 (stereo not drawn)	0.79	i	0.0	nt
O=c1[nH]c(O)c(N=Nc2cccc(S(=O)(=O)N3CCOCC3)c2)c(=O)[nH]1	-0.56	i	-1.5	0.0
CC(=O)C1=C(C)OC(N)=C(C(=O)OC(C)C)C12C(=O)Nc1ccccc12 (stereo not drawn)	nt	i	-2.3	100.0*
